Results on 60 compounds are retold here after PubChem BioAssay (NCATS).

Results filed as inconclusive are left out. Active and inactive are the calls of the source. Calls come from the whole dose curve; as a rule, active = well fitted curve in the direction sought with a large enough effect in the repeat runs; inconclusive = weak or mixed curves; inactive = no such curve, though single readings can be large; an effect the other way counts as inactive or inconclusive.

Experiment [1] concerns the target Cytochrome P450 2D6 (Homo sapiens) (UniProt P10635). In words: Cytochrome P450 family 2 subfamily D member 6 (CYP2D6) small molecule antagonists: luciferase biochemical (cell-free) qHTS assay (AID 1645840). To be noted: P450-Glo CYP2D6 enzyme, luciferin luminescence, 1 h; series mostly up to 57.4 µM. In short, it runs like this: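 P450-Glo luminescent screen: recombinant CYP2D6 enzyme–proluciferin substrate mix preincubated with compound 10 min at room temperature, then NADPH regeneration added for 1 h at room temperature. Detection reagent added for 20 min; luciferin light read as relative luminescence units.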

The target in experiment [2] is Cytochrome P450 2C9 (Homo sapiens) (UniProt P11712). In words: Cytochrome P450 family 2 subfamily C member 9 (CYP2C9) small molecule antagonists: luciferase biochemical (cell-free) qHTS assay (AID 1645842). To be noted: P450-Glo CYP2C9 enzyme assay, luciferin luminescence; series mostly up to 57.4 µM. In short, it runs like this:
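Luminescence, after 20 min with luciferin detection reagent, reflected CYP2C9 turnover during a 1 h NADPH-driven reaction at 37C. Enzyme-substrate mix contained 0.4% bovine serum albumin and was preincubated with compound 10 min at room temperature.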
Note: nearly all actives have a fitted effect of over 55% in size.
Potency is the fitted concentration of half-maximal effect.

Chain of Cytochrome P450 2D6 (Homo sapiens) (P10635 whole entry, looked up): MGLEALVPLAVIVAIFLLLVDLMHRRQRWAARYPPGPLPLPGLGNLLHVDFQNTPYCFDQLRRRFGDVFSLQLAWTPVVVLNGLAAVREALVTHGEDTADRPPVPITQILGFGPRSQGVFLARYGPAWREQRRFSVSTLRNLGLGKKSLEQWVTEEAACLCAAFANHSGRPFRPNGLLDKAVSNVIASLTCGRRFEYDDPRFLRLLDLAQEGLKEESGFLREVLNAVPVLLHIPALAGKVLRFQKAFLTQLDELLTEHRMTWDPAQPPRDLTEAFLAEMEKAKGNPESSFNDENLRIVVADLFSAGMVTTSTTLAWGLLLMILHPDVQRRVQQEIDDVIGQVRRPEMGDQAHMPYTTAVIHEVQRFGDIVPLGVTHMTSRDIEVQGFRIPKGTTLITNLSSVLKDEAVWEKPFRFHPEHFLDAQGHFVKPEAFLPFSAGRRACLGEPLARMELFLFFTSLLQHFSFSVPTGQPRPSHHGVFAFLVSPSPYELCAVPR
Chain of Cytochrome P450 2C9 (Homo sapiens) (P11712 whole entry, looked up): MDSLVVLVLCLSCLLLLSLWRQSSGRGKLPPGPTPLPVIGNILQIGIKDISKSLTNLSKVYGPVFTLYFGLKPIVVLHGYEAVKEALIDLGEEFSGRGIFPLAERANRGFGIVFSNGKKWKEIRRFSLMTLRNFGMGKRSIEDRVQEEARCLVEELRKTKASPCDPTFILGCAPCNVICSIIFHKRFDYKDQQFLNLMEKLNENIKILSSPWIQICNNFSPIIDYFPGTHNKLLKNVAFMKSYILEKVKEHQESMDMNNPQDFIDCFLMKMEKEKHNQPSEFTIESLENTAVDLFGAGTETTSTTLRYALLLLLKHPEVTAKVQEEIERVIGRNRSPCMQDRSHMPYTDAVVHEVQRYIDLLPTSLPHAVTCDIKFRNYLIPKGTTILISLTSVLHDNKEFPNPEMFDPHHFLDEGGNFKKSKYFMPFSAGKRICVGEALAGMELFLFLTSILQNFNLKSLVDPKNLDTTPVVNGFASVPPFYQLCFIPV

Consider `COC(=O)c1cnc(N2CCN(c3ccc(OC)cc3)CC2)c2ccccc12`, for which the Potency entry in experiment [1] is “inactive”. For the same compound, in experiment [2], the Potency was 2.13 µM (active).

For `C=CCNCCCCCC[N+](C)(C)C`, the Potency result in experiment [1] and in experiment [2] was “inactive” each time.

In the case of `COc1ccccc1CNC(=O)CCC1N=C2c3ccccc3N=C(SCC(=O)NCCc3ccc(OC)c(OC)c3)N2C1=O` (stereo not given), the Potency result in experiment [1] was “inactive”. The Potency in experiment [2] was 0.301 µM (active).

Turning to `COc1ccc(CN(C2CCCCC2)[S+](=O)([O-])c2ccc(C)cc2)cc1OC`, the Potency result in experiment [1] was “inactive”. The Potency in experiment [2] is 3.79 µM (active).

Consider `Cc1ccc(C2=CC(c3ccccc3F)n3c(nc4ccccc43)N2)cc1C` (stereo not given), for which the Potency is 10.7 µM (active) in experiment [1] and 6.01 µM (active) in experiment [2].

With `CCCCCCCCCCCCCCCC(=O)OC[C@H](O)[C@H]1OC(=O)C(=O)C1O` (stereo not given in full), in experiment [1], the Potency entry is “inactive”. Also, the Potency in experiment [2] is 26.8 µM (active).

For `COc1cc(C(=O)NC(c2ccccc2Cl)c2cc(Cl)c3cccnc3c2O)cc(OC)c1OC` (stereo not given), the Potency entry in experiment [1] is “inactive”. Besides, the Potency in experiment [2] was 15.1 µM (active).

Regarding `COc1ccc(CNC(=O)Nc2ccc3c(c2)N(C)C(=O)c2ccccc2S3)cc1OC`, the Potency in experiment [1] was 9.52 µM (active). Besides, the Potency result in experiment [2] was “inactive”.

With `COC(=O)C1=C(c2ccccc2)c2ccccc2S(=O)(=O)N1CC(=O)Nc1ccccc1Cl`, the Potency is 3.79 µM (active) in experiment [1] and 4.77 µM (active) in experiment [2].

`COc1cccc(-c2oc3ccc(C)cc3c(=O)c2O)c1`: the Potency in experiment [1] and in experiment [2] was 7.56 µM (active) in each case.

Turning to `CCCOCc1cc(CN2CCN(c3ccccc3OC)CC2)c(O)c2ncccc12`, the Potency was 13.5 µM (active) in experiment [1] and 7.56 µM (active) in experiment [2].

For the compound `COc1ccc(-n2nc3c(N4CCCC(C(=O)NCc5ccccc5C)C4)nnc(C)c3c2C)cc1` (stereo not given), the Potency in experiment [1] is 4.77 µM (active); in experiment [2], 0.477 µM (active).

As to `Cc1ccc(-n2c(SCc3ccccc3C)nc3[nH]ncc3c2=O)cc1C`, the Potency in experiment [1] is 12 µM (active); in experiment [2], 21.3 µM (active).

`COc1ccc(C(=O)Nc2nc3ccccc3n2CCOc2ccc(Cl)cc2)cc1`: the Potency entry in experiment [1] is “inactive”. Further, the Potency in experiment [2] is 26.8 µM (active).

Take `CC1=C(C(=O)NCc2cncn2C)C(c2ccccc2Cl)N=C(Nc2nc3ccccc3o2)N1` (stereo not given): the Potency in experiment [1] was 9.52 µM (active); in experiment [2], 7.56 µM (active).

For the compound `CNC(=O)c1ccc(CSc2nc3ccncc3n2Cc2ccc(C)cc2)cc1`, the Potency in experiment [1] is 13.5 µM (active); in experiment [2], 7.56 µM (active).

As for `CCC(=O)N1CCc2cc(S(=O)(=O)NC(Cc3ccccc3)C(=O)NCc3cccc(OC)c3)ccc21` (stereo not given), the Potency in experiment [1] and in experiment [2] was 12 µM (active) each time.

Take `CNS(=O)(=O)c1ccc(Cc2c(-c3cccc(-c4ccccc4)c3)[nH]n(-c3nc(C(=O)O)cs3)c2=O)cc1`: the values for the Potency in experiment [1] and in experiment [2] were 26.8 µM (active) and 21.3 µM (active), respectively.

`COc1ccc(CNC(=O)C2CCCN(c3nnc(C)c4c(C)n(-c5ccc(C)cc5)nc34)C2)cc1` (stereo not given): the Potency is 19 µM (active) in experiment [1] and 2.68 µM (active) in experiment [2].

Turning to `COc1ccc(-c2noc(CCCC(=O)Nc3cccc(Cl)c3C)n2)cc1`, the Potency entry in experiment [1] is “inactive”. Moreover, the Potency in experiment [2] is 3.79 µM (active).

`O=C(NCc1ccco1)c1ccc2c(c1)N(Cc1cccc(Cl)c1)C(=O)c1ccccc1S2=O` (stereo not given): the Potency in experiment [1] is 1.2 µM (active); in experiment [2], 1.34 µM (active).

Turning to `Cc1ccc(C)c(NC(=O)C2CCN(S(=O)(=O)c3c(C)noc3/C=C/c3cccs3)CC2)c1`, the values for the Potency in experiment [1] and in experiment [2] were 2.39 µM (active) and 0.849 µM (active), respectively.

Regarding `CCN1CCN(CCCNC(=O)c2cc3c(s2)-c2c(C)cccc2OC3)CC1`, the Potency in experiment [1] is 10.7 µM (active). Further, the Potency result in experiment [2] was “inactive”.

With `COc1cc(C(c2c(C)[nH][nH]c2=O)c2c(C)[nH][nH]c2=O)ccc1OC(=O)c1cccc(C)c1`, in experiment [1], the Potency result was “inactive”. In addition, in experiment [2], the Potency is 12 µM (active).

For the compound `COc1ccc(C(C#N)C(C)C)cc1OC` (stereo not given), the Potency entry in experiment [1] and in experiment [2] was “inactive” throughout.

In the case of `Cc1c(Cl)cccc1NC(=O)Cn1cc(C(=O)C2CCCCC2)c2ccccc21`, the Potency in experiment [1] was 5.35 µM (active); in experiment [2] it was 2.13 µM (active).

Consider `CC1=CC(O)=NS(=O)(=O)O1`, for which the Potency result in experiment [1] and in experiment [2] was “inactive” throughout.

Turning to `CCc1ccc(C2=CC(c3cccc(C)c3)n3c(nc4ccccc43)N2)cc1` (stereo not given), the values for the Potency in experiment [1] and in experiment [2] were 9.52 µM (active) and 6.01 µM (active), respectively.

For `O=C(NC1CCCCC1)c1ccc(CSc2nc3cccnc3n2Cc2ccccc2F)cc1`, the results for the Potency in experiment [1] and in experiment [2] were 9.52 µM (active) and 0.338 µM (active), respectively.

Regarding `CCc1ccc(-n2c(SCc3ccccc3Cl)nc3[nH]ncc3c2=O)cc1`, the Potency was 15.1 µM (active) in experiment [1] and 23.9 µM (active) in experiment [2].

As to `NCC1OC(OC2C(N)CC(N)C(OC3OC(CO)C(O)C(N)C3O)C2O)C(N)CC1O` (stereo not given), the Potency entry in experiment [1] and in experiment [2] was “inactive” in each case.

On to `COC(=O)c1ccc(C2C=C(c3ccc(Cl)cc3)Nc3nc4ccccc4n32)cc1` (stereo not given), for which the Potency was 3.38 µM (active) in experiment [1] and 2.68 µM (active) in experiment [2].

Regarding `Cc1ccc(C(=O)c2cn(CC(=O)Nc3ccc4c(c3)OCCO4)c3nc(C)ccc3c2=O)cc1`, in experiment [1], the Potency entry is “inactive”. Also, the Potency in experiment [2] was 9.52 µM (active).

With `CCOc1ccc(-c2nonc2NC(=O)c2oc3c(C)c(C)ccc3c2C)cc1OCC`, the Potency entry in experiment [1] is “inactive”. Also, the Potency in experiment [2] is 0.379 µM (active).

Regarding `COC(=O)c1c(SCC(=O)Nc2cc(C)cc(C)c2)[nH]c2ccccc2c1=O`, in experiment [1], the Potency result is “inactive”. Also, the Potency in experiment [2] was 21.3 µM (active).

As for `COC(=O)c1c(-c2ccc(Cl)cc2)noc1N1CCN(c2ccccc2OC)CC1`, the Potency entry in experiment [1] and in experiment [2] was “inactive” throughout.

Turning to `COc1ccc(Cn2ccnc2SCC(=O)Nc2nc3ccccc3s2)cc1`, the figures for the Potency in experiment [1] and in experiment [2] were 9.52 µM (active) and 2.39 µM (active), respectively.

Regarding `CCOC(=O)c1cc(S(=O)(=O)N2CCN(c3cc(Cl)ccc3C)CC2)[nH]n1`, the Potency in experiment [1] was 26.8 µM (active); in experiment [2], 1.2 µM (active).

As for `Cc1ccc(Cn2c(CN3CCC(C(=O)NCCc4ccccc4)CC3)cc3ccccc32)cc1`, the Potency in experiment [1] was 0.0477 µM (active); in experiment [2], 2.13 µM (active).

`CC1(C#N)CCN(c2c(C(=O)N3CCN(S(C)(=O)=O)CC3)cnc3ccc(F)cc23)CC1`: the Potency entry in experiment [1] and in experiment [2] was “inactive” throughout.

As for `N#C/C(=C/c1ccccc1Cl)c1nc2ccccc2c(=O)[nH]1`, the Potency result in experiment [1] was “inactive”. The Potency in experiment [2] was 3.38 µM (active).

Consider `CCc1ccc(OCCn2c(C3CC(=O)N(Cc4ccc(F)cc4)C3)nc3ccccc32)cc1` (stereo not given), for which the Potency in experiment [1] was 3.01 µM (active). Besides, the Potency entry in experiment [2] is “inactive”.

`Cc1ccc(Cn2c(SCC(=O)NCc3ccccc3)nc3ccsc3c2=O)cc1`: the Potency in experiment [1] was 6.01 µM (active); in experiment [2], 6.74 µM (active).

Consider `CCCCCCCCCCCCCCCCNc1ccc(C(=O)O)cc1`, for which the Potency entry in experiment [1] and in experiment [2] was “inactive” in each case.

For `Cc1ccc(C)c(NC(=O)Cn2cc(C(=O)c3ccco3)c3ccccc32)c1`, the Potency in experiment [1] was 0.425 µM (active). In addition, in experiment [2], the Potency entry was “inactive”.

With `Cc1ccc(NC(=O)Cn2c(=O)n(CCC(=O)N3CCc4ccccc4C3)c(=O)c3ccccc32)c(C)c1`, in experiment [1], the Potency result is “inactive”. Moreover, in experiment [2], the Potency was 0.338 µM (active).

In the case of `CCOc1ccccc1NC(=O)Nc1nnc(N2CCCC(C)C2)s1` (stereo not given), the Potency entry in experiment [1] was “inactive”. Also, the Potency in experiment [2] was 10.7 µM (active).

With `CC1=C(C(=O)Nc2cccc(-c3cn[nH]c3)c2)C(c2ccccc2Cl)N=C(Nc2nc3ccccc3o2)N1` (stereo not given), the Potency in experiment [1] was 21.3 µM (active); in experiment [2], 1.07 µM (active).

As to `CCCNC(=O)C1CCC(Cn2c(=O)c3sccc3n(CC(=O)NCc3ccccc3)c2=O)CC1` (stereo not given), in experiment [1], the Potency entry is “inactive”. In addition, the Potency in experiment [2] was 6.01 µM (active).

Take `Cc1ccc2nc(NC(=O)CSc3nccn3Cc3ccccc3)sc2c1`: the results for the Potency in experiment [1] and in experiment [2] were 8.49 µM (active) and 9.52 µM (active), respectively.

Consider `CCc1ccc(S(=O)(=O)NCc2ccc3c(c2)CCN3C(=O)c2ccc(C)cc2)cc1`, for which the Potency in experiment [1] was 5.35 µM (active); in experiment [2], 0.674 µM (active).

Take `COc1ccc(-n2ccn(CC(=O)Nc3ccc(C)c(C)c3)c(=O)c2=O)cc1OC`: the Potency result in experiment [1] and in experiment [2] was “inactive” each time.

Consider `COc1ccc(NC(=O)CSc2nc(-c3cccs3)cc(C(F)(F)F)n2)cc1OC`, for which the Potency result in experiment [1] and in experiment [2] was “inactive” throughout.

Regarding `COc1ccc(-c2nc(SCC(=O)Nc3ccc4c(c3)OCO4)c(-c3ccccc3)[nH]2)cc1`, the Potency in experiment [1] is 6.01 µM (active); in experiment [2] it was 1.2 µM (active).

Regarding `COc1ccc(CC(=O)NCC(c2cccs2)S(=O)(=O)c2ccc(Cl)cc2)cc1` (stereo not given), the Potency was 6.01 µM (active) in experiment [1] and 2.39 µM (active) in experiment [2].

In the case of `CCc1ccc(-n2c(SCc3cccc(F)c3)nc3[nH]ncc3c2=O)cc1`, the Potency in experiment [1] and in experiment [2] was 12 µM (active) in each case.

Turning to `Cc1cccn2c(=O)c3cc(C#N)c(=O)n(-c4nnc(SCc5ccc(Cl)cc5)s4)c3nc12`, the Potency entry in experiment [1] is “inactive”. The Potency in experiment [2] was 6.01 µM (active).

Turning to `CC1(C#N)CCN(c2c(C(=O)N3CCN(C(=O)N4CCCC4)CC3)cnc3c(F)cc(F)cc23)CC1`, in experiment [1], the Potency entry was “inactive”. Moreover, the Potency in experiment [2] was 12 µM (active).

Turning to `Cc1ccc(NC(=O)Cn2cc(C(=O)c3ccco3)c3ccccc32)c(C)c1`, the values for the Potency in experiment [1] and in experiment [2] were 6.74 µM (active) and 0.849 µM (active), respectively.

With `CCc1ccc(C2=CC(c3cccc(OC)c3OC)n3c(nc4ccccc43)N2)cc1` (stereo not given), the Potency in experiment [1] is 16.9 µM (active); in experiment [2] it was 3.79 µM (active).
